Test results from PubChem BioAssay (NCATS).
“And” between values parts separate entries of the source, which are not always exact repeats. Equal entries are not always repeated. Records with an inconclusive call do not appear. Some compounds were tested as several samples or in several runs, with calls that do not always agree. A number with no mark means an inactive call. The source made the active and inactive calls. The call rests on the fitted dose curve; in most records, active means well fitted inhibition curve with a large enough effect; inconclusive means small, poorly fitted or top-dose-only effect; inactive means flat fitted curve, though single readings scatter.

Each compound was assayed on CRL-7250 (assay: Cytotoxic Profiling of Annotated Libraries Using Quantitative High-Throughput Screening (AID 1296008; further: nearly all actives have a fitted effect of over 60% in size)). Details: Five cell lines viability, CellTiter-Glo ATP luminescence, 48-72 h; max response: hits give low values.
How it was run: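 Cytotoxicity was measured as CellTiter-Glo ATP luminescence, read after 10 min at room temperature. Compound treatment of the cells lasted 48 or 72 hr at 37 degrees Celsius in a qHTS format.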
On the % scale 0 is the no-effect control and ±100 the full control effect; potency means the concentration at half of the fitted maximal effect.

Row | SMILES | Potency | max response | outcome
1 | NS(=O)(=O)c1cccc2c1C(=O)c1cccc(O)c1C2=O | 0.526 µM (active) | – | –
2 | Clc1ccc(-c2nc3sccn3c2C=NOCc2ccc(Cl)c(Cl)c2)cc1 | – | -8.97% | –
3 | CC(=Cc1ccccc1)C=C1SC(=S)N(CC(=O)O)C1=O | – | -0.535% | –
4 | Cc1ccccc1C(C(=O)NC1CCCCC1)N(C(=O)Cn1ccnc1C)c1cccc(F)c1 (stereo not drawn) | – | -5.16% | inactive
5 | CC(C)n1nc(-c2ccc3oc(N)nc3c2)c2c(N)ncnc21 | 1 nM (active) and 58 nM (active) | – | –
6 | O=C1C(Cl)=C(NCCN2CCOCC2)C(=O)c2ncccc21 | 9.35 µM (active) | – | –
7 | CC(=O)N(C)C1(c2ccccc2)CCN(CCC[C@]2(c3ccc(Cl)c(Cl)c3)CCCN(C(=O)c3ccccc3)C2)CC1 | – | -7.82% | –
8 | CC(C(=O)O)c1ccc(-c2ccccc2)c(F)c1 (stereo not drawn) | – | 2.91% | –
9 | COc1ccc(C2CC(c3ccccc3)=NN2c2ccc(S(N)(=O)=O)cc2)cc1 (stereo not drawn) | 10.5 µM (active) | -2.01% | –
10 | CS(=O)c1ccc(-c2nc(-c3ccc(F)cc3)c(-c3ccncc3)[nH]2)cc1 (stereo not drawn) | 19.1 µM (active) | – | inactive
11 | NC(CO)(CO)CCc1ccc(Sc2cccc(OCc3ccccc3)c2)cc1Cl | – | -10.2% | –
12 | CCN(CC)CCOc1ccc(C(=C(Cl)c2ccccc2)c2ccccc2)cc1 | – | -5.74% | –
13 | CO[C@H]1C[C@@H]2CC[C@@H](C)[C@@](O)(O2)C(=O)C(=O)N2CCCC[C@@H]2C(=O)O[C@H]([C@H](C)C[C@@H]2CC[C@H](OCCO)[C@H](OC)C2)CC(=O)[C@H](C)C=C(C)[C@@H](O)[C@@H](OC)C(=O)[C@H](C)C[C@H](C)C=CC=CC=C1C | – | -75.3% | –
14 | Cn1cc(C=C2C(=O)Nc3cccnc32)c2ccccc21 | – | -3.71% | –
15 | COc1ccc2cc(-c3nc(-c4ccc(S(C)=O)cc4)[nH]c3-c3ccncc3)ccc2c1 (stereo not drawn) | – | -4.22% | inactive
16 | Cc1c(NC(=O)c2ccc(C(C)(C)C)cc2)cccc1-c1cn(C)c(=O)c(Nc2ccc(C(=O)N3CCOCC3)cc2)n1 | – | 2.1% | inactive
17 | CC(C)(C)c1cc(C(=O)O)c(NC(=O)Nc2ccc3[nH]ncc3c2)s1 | – | -5.25% and -2.72% | –

Row | SMILES | Potency | max response | outcome
18 | Cc1ccc(Nc2cc(-c3cccc(N4C(=O)c5ccccc5C4=O)c3)ncn2)cc1NS(C)(=O)=O | – | – | inactive
19 | CC[C@H]1OC(=O)[C@H](C)[C@@H](O[C@H]2C[C@@](C)(OC)[C@@H](O)[C@H](C)O2)[C@H](C)[C@@H](O[C@@H]2O[C@H](C)C[C@H](N(C)C)[C@@H]2O)[C@](C)(O)C[C@@H](C)CN(C)[C@H](C)[C@@H](O)[C@]1(C)O | – | – | inactive
20 | CN(C)c1cc(NC(=O)CNC(C)(C)C)c(O)c2c1C[C@@H]1C[C@H]3[C@H](N(C)C)C(=O)C(C(N)=O)=C(O)[C@@]3(O)C(=O)C1=C2O | – | -28.8% | –
21 | CCC(=O)NC[C@H](Cc1ccc(OCCc2nc(-c3ccccc3)oc2C)cc1)NC(C)=CC(=O)c1ccc(C(F)(F)F)cc1 | – | -13.2% | –
22 | NC(=O)c1ccc2nc(-c3ccc(Oc4ccc(Cl)cc4)cc3)[nH]c2c1 | – | -25.5% | inactive
23 | CCOC(=O)C1=C(N)Oc2ccc(Br)cc2C1C(C#N)C(=O)OCC (stereo not drawn) | – | 2.39% and -0.818% and 2% | –
24 | CC=C(C)C(=O)O[C@H]1C(C)=C[C@]23C(=O)[C@@H](C=C(CO)[C@@H](O)[C@]12O)[C@H]1[C@@H](C[C@H]3C)C1(C)C | – | 2.46% | –
25 | O=C(O)c1ccc(-c2c[nH]c3ncc(-c4ccccc4)cc23)cc1C1CCCC1 | – | -5.06% | –
26 | COc1cc2ncnc(-n3nc(-c4ccccn4)nc3N)c2cc1OC | 3.55 µM (active) | -12.8% | –
27 | O=C(NC1CCOCC1)c1ccc(-c2cc(-c3cn[nH]c3-c3ccccn3)ccn2)cc1 | – | -5.17% | inactive
28 | CC(C)(C)Cn1c(N)nc2ccc(-c3[nH]c(C(C)(C)C)nc3-c3ccc(F)cc3)nc21 | – | -25.6% and -19.9% | –
29 | CO[C@H]1C(=O)[C@]2(C)[C@@H](OC)C[C@H]3OC[C@@]3(OC(C)=O)[C@H]2[C@H](OC(=O)c2ccccc2)[C@]2(O)C[C@H](OC(=O)[C@H](O)[C@@H](NC(=O)OC(C)(C)C)c3ccccc3)C(C)=C1C2(C)C | – | -47% | –
30 | O=C(CCCCCCC(=O)Nc1ccccc1)NO | 8.41 µM (active) and 10.3 µM (active) and 11.8 µM (active) | – | –
31 | O=c1ccn([C@@H]2O[C@H](CO)[C@H](O)[C@H]2O)c(=O)[nH]1 | – | -5.18% | –
32 | Nc1ncnc2ccccc12 | – | – | inactive
33 | O=C(CCN1CCN(C(=O)OCc2cc(Cl)cc(Cl)c2)CC1)c1ccc2[nH]c(=O)oc2c1 | – | -14.6% | inactive
34 | CO[C@H]1C[C@@H]2CC[C@@H](C)[C@@](O)(O2)C(=O)C(=O)N2CCCC[C@@H]2C(=O)O[C@H]([C@@H](C)C[C@@H]2CC[C@H](O)[C@H](OC)C2)CC(=O)[C@H](C)C=C(C)[C@@H](O)[C@@H](OC)C(=O)[C@H](C)C[C@H](C)C=CC=CC=C1C | – | -19.3% | –
